Data as given in PubChem BioAssay (NCATS).
Results filed as inconclusive are left out. Calls of active or inactive are those of the source. Unless noted, calls come from the whole dose curve; as a rule, active = well fitted curve in the direction sought with a large enough effect; inconclusive = small, poorly fitted or top-dose-only effect, or another doubt; inactive = no such curve, though single readings can be large; an effect the other way counts as inactive or inconclusive.

Experiments:
[1] = AP1 Signaling Pathway (AID 357; active = well fitted curve in either direction with a large enough effect, not every such curve was filed as active; note: % is set by controls: 0 for no effect and ±100 for the full control effect)
Method in brief: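 ME-180 cells with beta-lactamase reporter under AP-1 response element, stimulated with EC50 EGF; compounds tested in titration series, 5 h at 37 °C. CCF4 substrate added 2.5 h at room temperature; 460/530 nm emission ratio gave %activity and AC50.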

[2] = target: Cytochrome P450 1A2 (Homo sapiens) (UniProt P05177); experiment: p450-cyp1a2 (AID 410; calls by dose curve; note: potency is the fitted concentration of half-maximal effect;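 for activity change, negative = inhibition: -100% = full effect of reference inhibitor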)
Chain of Cytochrome P450 1A2 (Homo sapiens) (P05177 whole entry, looked up): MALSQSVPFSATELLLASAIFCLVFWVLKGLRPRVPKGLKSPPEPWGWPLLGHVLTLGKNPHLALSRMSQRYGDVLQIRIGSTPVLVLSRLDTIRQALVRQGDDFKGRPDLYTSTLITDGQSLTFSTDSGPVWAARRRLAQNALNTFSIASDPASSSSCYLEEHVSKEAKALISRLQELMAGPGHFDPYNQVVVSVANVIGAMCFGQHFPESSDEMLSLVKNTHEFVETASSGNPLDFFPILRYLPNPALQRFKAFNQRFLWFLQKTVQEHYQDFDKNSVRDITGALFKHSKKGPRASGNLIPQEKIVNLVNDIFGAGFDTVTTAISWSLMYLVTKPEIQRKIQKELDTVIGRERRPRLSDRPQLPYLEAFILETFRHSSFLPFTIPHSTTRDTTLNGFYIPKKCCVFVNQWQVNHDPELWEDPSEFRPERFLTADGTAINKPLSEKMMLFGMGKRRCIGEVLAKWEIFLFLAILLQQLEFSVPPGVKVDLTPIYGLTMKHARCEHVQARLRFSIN
Method in brief: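 Human CYP1A2 (20nM) demethylated Luciferin-ME at its Km (100uM) in 100mM KPO4. After 10 min compound preincubation, NADPH regeneration ran the reaction 60 min at room temperature. Luciferin was read by luminescence, normalized to 57 uM furafylline.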

[3] = Stat Signaling Pathway (AID 446; active = well fitted curve in either direction with a large enough effect, not every such curve was filed as active;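 note: ME-180 cervical cancer cells given 40 pM IL-6 alongside compound; SIE-controlled beta-lactamase reporter measured as 460/530 nm FRET emission ratio; % is set by controls: 0 for no effect and ±100 for the full control effect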)
Method in brief: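 ME-180 SIE-bla cells; overnight plating; cpd + IL-6 40 pM, 5 h, 37 C; LiveBLAzer 2.5 h RT; 460/530 nm emission ratio. Normalized to 300 pM IL-6 and 125 nM JAK inhibitor controls.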

[4] = target: Glucocorticoid receptor (Homo sapiens) (UniProt P04150); experiment: GR-GFP Redistribution (AID 450;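 active = compounds whose dose series gives a full or clear partial fitted curve of increased nuclear translocation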; note: potency is the fitted concentration of half-maximal effect); details: U2OS GR-GFP nuclear translocation, laser cytometry, 2 h
Chain of Glucocorticoid receptor (Homo sapiens) (P04150 whole entry, looked up, the tested form may be a part): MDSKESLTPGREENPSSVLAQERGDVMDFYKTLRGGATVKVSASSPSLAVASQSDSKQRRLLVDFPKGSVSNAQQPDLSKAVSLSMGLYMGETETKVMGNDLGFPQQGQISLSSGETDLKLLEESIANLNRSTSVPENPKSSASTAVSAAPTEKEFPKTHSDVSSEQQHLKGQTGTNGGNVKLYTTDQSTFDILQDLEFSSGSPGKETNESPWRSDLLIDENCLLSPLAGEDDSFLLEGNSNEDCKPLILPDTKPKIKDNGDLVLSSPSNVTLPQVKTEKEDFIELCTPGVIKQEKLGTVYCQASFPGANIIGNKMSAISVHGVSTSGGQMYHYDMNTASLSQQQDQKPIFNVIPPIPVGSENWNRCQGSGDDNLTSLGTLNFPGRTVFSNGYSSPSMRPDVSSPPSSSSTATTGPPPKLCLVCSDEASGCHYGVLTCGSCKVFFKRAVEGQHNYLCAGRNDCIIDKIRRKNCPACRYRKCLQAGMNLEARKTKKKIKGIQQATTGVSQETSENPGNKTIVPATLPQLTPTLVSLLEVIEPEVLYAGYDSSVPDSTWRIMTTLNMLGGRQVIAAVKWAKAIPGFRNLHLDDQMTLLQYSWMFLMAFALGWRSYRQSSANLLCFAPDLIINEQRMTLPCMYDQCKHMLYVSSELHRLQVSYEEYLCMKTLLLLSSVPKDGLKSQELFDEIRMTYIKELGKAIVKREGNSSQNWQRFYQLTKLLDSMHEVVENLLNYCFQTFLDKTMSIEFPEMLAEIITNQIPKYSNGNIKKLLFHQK

[5] = target: Glucocorticoid receptor (Homo sapiens) (UniProt P04150); experiment: GR-EFC Redistribution (AID 451; calls by dose curve; note: potency is the fitted concentration of half-maximal effect); details: CHO-K1 GR-EFC translocation, beta-gal luminescence, 2 h
Method in brief: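 CHO-K1 cells stably expressing nuclear-localized β-gal enzyme acceptor and GR fused C-terminally to the enzyme donor fragment; ligand-driven nuclear translocation restores β-gal by complementation. Compounds titrated up to 46 uM final, 2 h at 37 °C; luminescence read.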

[6] = target: Mitogen-activated protein kinase 10 (Mus musculus) (UniProt Q61831); experiment: JNK3 AlphaScreen Assay (AID 530; active = well fitted curve in either direction with a large enough effect, not every such curve was filed as active;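 note: kinase came from lysate of stimulated human HepG2 cells; signal reports phosphorylation of biotinylated GST-cJun 1-79 at Ser73 with 10 µM ATP; % is set by controls: 0 for no effect and ±100 for the full control effect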)
Method in brief: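 JNK3 came from HepG2 lysates pre-activated with IL-1beta and TNF-alpha and phosphorylated biotinylated GST-cJun (1-79) at 10 uM ATP, pH 7.6, room temperature. Compounds were titrated. AlphaScreen signal used anti-phospho-cJun (Ser73) antibody.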

[7] = qHTS Assay for Lipid Storage Modulators (AID 1519; calls by dose curve); details: Drosophila S3 cells, BODIPY lipid droplet/cell ratio, laser cytometry, cells loaded with oleic acid; for activity change, negative = inhibition: at 25.7 µM (top of the series)
Method in brief: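 Cells seeded at 5,000 per well were treated with compounds over a concentration series and loaded with oleic acid (400 uM, as added). Lipid droplet fluorescence (488 nm excitation, 500-530 nm channel) was read by laser-scanning cytometry and normalized to 20 uM Triacsin C.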

[8] = target: ATP-dependent 6-phosphofructokinase (Trypanosoma brucei brucei) (UniProt O15648); experiment: qHTS Assay to Find Inhibitors of T. brucei phosphofructokinase: hit validation (AID 492961);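 note: luminescence reports ADP formed as PFK phosphorylates fructose-6-phosphate with ATP; % is set by controls: 0 for no effect and ±100 for the full control effect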
Chain of ATP-dependent 6-phosphofructokinase (Trypanosoma brucei brucei) (O15648 whole entry, looked up): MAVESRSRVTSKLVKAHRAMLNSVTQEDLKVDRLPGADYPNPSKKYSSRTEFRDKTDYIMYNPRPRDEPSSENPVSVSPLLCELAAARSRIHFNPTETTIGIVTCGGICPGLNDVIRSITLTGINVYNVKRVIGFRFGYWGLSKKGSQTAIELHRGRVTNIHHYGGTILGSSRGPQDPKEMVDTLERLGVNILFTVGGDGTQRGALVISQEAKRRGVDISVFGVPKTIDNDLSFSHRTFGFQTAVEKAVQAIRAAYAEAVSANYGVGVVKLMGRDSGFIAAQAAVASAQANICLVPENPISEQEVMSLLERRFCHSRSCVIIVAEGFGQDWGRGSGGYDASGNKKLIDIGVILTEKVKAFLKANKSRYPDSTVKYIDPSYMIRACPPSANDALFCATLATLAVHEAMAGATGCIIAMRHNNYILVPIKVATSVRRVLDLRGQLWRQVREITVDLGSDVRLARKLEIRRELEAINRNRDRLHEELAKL
Method in brief: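 Reaction: 0.1 M triethanolamine pH 8.0, 5 mM MgCl2, F6P 0.5 mM, ATP 0.1 mM, PFK 1.25 nM, 45 min RT. Read-out: ADP-Glo luminescence. Analysis: concentration-response fits, classed by r2 and efficacy.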

CP217 = experiment: qHTS profiling for inhibitors of Plasmodium falciparum proliferation (AID 504749); note: nearly all actives have a fitted effect of over 60% in size; note: potency is the fitted concentration of half-maximal effect;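 for activity, negative = inhibition: 0% = DMSO vehicle and full inhibition = artemisinin control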; details: P. falciparum in erythrocytes, SYBR Green DNA, 72 h; series mostly up to 12.8 µM
Method in brief: (§1)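 P. falciparum-infected erythrocytes (0.3% parasitemia, 2.5% hematocrit final) were exposed to compounds for 72 h at 37 C in 5% CO2, then lysed with SYBR Green buffer overnight at room temperature; parasite DNA fluorescence was normalized to artemisinin and DMSO controls.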

SC27B = experiment: as above; details: P. falciparum in erythrocytes, SYBR Green DNA, 72 h; series mostly up to 12.8 µM
Method in brief: as §1

[9] = target: 3',5'-cyclic-AMP phosphodiesterase 4B (Homo sapiens) (UniProt Q07343); experiment: qHTS Assay for Inhibitors of PDE-IV (AID 607; active = well fitted activation curve with a large enough effect in the main read-out, with a control signal flat, not every such curve was filed as active; note: % of control where 0% means no effect)
Chain of 3',5'-cyclic-AMP phosphodiesterase 4B (Homo sapiens) (Q07343 whole entry, looked up): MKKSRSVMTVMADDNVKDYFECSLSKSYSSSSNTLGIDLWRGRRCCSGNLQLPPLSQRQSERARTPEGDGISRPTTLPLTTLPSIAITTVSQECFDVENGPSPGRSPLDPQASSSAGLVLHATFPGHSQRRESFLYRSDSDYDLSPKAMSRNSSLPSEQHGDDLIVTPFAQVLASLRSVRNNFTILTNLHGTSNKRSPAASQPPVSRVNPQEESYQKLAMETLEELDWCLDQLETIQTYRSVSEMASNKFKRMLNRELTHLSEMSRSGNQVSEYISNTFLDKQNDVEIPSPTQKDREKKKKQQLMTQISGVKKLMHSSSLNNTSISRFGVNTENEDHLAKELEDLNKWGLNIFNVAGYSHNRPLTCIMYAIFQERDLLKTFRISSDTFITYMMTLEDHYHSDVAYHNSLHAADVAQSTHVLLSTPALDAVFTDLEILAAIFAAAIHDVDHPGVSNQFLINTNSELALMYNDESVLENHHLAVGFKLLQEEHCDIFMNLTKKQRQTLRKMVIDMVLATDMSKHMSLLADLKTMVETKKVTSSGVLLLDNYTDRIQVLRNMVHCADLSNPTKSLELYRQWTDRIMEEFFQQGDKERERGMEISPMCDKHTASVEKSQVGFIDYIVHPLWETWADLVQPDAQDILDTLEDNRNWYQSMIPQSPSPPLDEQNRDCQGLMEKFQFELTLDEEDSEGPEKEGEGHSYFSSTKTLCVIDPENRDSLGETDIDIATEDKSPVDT
Method in brief: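 ACTOne HEK293 cells carry a modified cAMP-gated CNG channel and express endogenous PDE4; plated 1000 cells/well, compounds up to 22.9 uM final. Membrane-potential dye fluorescence (ex 535/em 590) was read; parental cells received 10 uM forskolin + 100 uM RO 20-1724.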

[10] = target: Ubiquitin carboxyl-terminal hydrolase 1 (Homo sapiens) (UniProt O94782); experiment: Inhibitors of USP1/UAF1: Pilot qHTS (AID 504865);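 note: rhodamine fluorescence freed from ubiquitin-rhodamine substrate followed over time; top concentration of the series differs between compounds; % is set by controls: 0 for no effect and ±100 for the full control effect; nearly all actives have a fitted effect of over 35% in size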
Chain of Ubiquitin carboxyl-terminal hydrolase 1 (Homo sapiens) (O94782 whole entry, looked up): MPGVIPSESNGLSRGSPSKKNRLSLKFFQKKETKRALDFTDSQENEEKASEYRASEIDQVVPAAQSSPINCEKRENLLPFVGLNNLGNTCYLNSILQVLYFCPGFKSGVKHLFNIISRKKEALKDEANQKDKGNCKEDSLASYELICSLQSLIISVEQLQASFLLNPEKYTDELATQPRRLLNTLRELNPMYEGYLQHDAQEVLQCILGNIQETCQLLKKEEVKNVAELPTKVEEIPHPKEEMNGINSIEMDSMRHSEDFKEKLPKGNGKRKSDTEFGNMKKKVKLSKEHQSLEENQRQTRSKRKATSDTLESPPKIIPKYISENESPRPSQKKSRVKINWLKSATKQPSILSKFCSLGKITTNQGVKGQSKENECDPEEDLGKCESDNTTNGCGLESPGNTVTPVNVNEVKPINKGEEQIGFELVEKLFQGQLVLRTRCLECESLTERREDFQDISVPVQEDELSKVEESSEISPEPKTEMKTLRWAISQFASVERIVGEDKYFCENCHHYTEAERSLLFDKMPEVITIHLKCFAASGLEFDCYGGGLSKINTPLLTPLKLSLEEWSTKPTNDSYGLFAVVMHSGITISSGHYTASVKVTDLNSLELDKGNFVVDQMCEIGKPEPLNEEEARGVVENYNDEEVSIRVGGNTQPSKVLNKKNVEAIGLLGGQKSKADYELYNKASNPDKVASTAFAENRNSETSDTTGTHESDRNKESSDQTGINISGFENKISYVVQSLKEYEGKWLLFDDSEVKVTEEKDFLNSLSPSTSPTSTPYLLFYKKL
Method in brief: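 Enzyme-free wells gave the negative control, while test wells held 1nM USP1/UAF1 preincubated with compound for 15 min at room temperature. Ub-Rho at 150nM final started the reaction, and fluorescence at 480/540 nm was recorded kinetically.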

[11] = NFAT Signaling Pathway (AID 444; active = well fitted curve in either direction with a large enough effect, not every such curve was filed as active); details: Jurkat NFAT-bla M1, carbachol, beta-lactamase ratio, 5 h; at 17.2 µM (top of the series) unless noted
Method in brief: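 Jurkat cells carrying an NFAT-driven β-lactamase reporter and co-transfected muscarinic M1 receptor were treated with compound plus carbachol (1 uM final, an EC50 level) for 5 h at 37 °C. CCF4 loading followed for 1 h at RT; 460/530 nm ratio gave %activity.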

C2A = experiment: qHTS profiling for inhibitors of Plasmodium falciparum proliferation (AID 504749); note: nearly all actives have a fitted effect of over 60% in size; note: potency is the fitted concentration of half-maximal effect;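 for activity, negative = inhibition: 0% = DMSO vehicle and full inhibition = artemisinin control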; details: P. falciparum in erythrocytes, SYBR Green DNA, 72 h; series mostly up to 12.8 µM
Method in brief: as §1

CP250 = experiment: as above; details: P. falciparum in erythrocytes, SYBR Green DNA, 72 h; series mostly up to 12.8 µM
Method in brief: as §1

CP256 = experiment: as above; details: P. falciparum in erythrocytes, SYBR Green DNA, 72 h; series mostly up to 12.8 µM
Method in brief: as §1

FAB9 = experiment: as above; details: P. falciparum in erythrocytes, SYBR Green DNA, 72 h; series mostly up to 12.8 µM
Method in brief: as §1

JCK = experiment: as above; details: P. falciparum in erythrocytes, SYBR Green DNA, 72 h; series mostly up to 12.8 µM
Method in brief: as §1

[12] = as above; details: P. falciparum in erythrocytes, SYBR Green DNA, 72 h; for activity, negative = inhibition: at 12.8 µM (top of the series)
Method in brief: as §1

CP191 = experiment: as above; details: P. falciparum in erythrocytes, SYBR Green DNA, 72 h; series mostly up to 12.8 µM
Method in brief: as §1

[13] = measured here: cell count channel max response
[14] = measured here: lipid channel max response

Clc1ccc(CC[C@H](Cn2ccnc2)Sc2c(Cl)cccc2Cl)cc1
inactive: outcome [1] | outcome [3] | Potency [4] > 20.6 µM | Potency [5] > 20.6 µM | Potency [6] | activity change, negative = inhibition [7] 3.47% | outcome [8]
-3.86%: max response [7, 13]
active: Potency [2] 3.98 µM | Potency (CP217) 3.55 µM | Potency (SC27B) 3.98 µM
-6.78%: max response [7, 14]

Cc1nccn1C[C@@H]1CCc2c(c3ccccc3n2C)C1=O
inactive: outcome [1] | outcome [3] | Potency [4] > 20.6 µM | Potency [5] > 20.6 µM | Potency [6] | outcome [9] | activity change, negative = inhibition [7] -8.25% | Potency [10]
-10%: max response [7, 13]
active: Potency [2] 3.98 µM
-16.3%: max response [7, 14]

COC(=O)C1=C(C)NC(C)=C(C(=O)OC(C)C)[C@H]1c1cccc2nonc12
-21.2%: max response [7, 13]
inactive: outcome [1] | activity change, negative = inhibition [11] -22.3% | Potency [4] > 20.6 µM | Potency [5] > 20.6 µM | Potency [6] | outcome [9] | activity change, negative = inhibition [7] -0.0066% | outcome [8] | Potency (C2A) | Potency (CP217) | Potency (CP250) | Potency (CP256) | Potency (FAB9) | Potency (JCK)
-22.3%: max response [7, 14]
active: Potency [2] 12.6 µM

C[C@]12CC[C@@H]3C(=CCc4cc(O)ccc43)[C@@H]1CCC2=O
-15.4%: max response [7, 14]
active: Potency [2] 10 µM
-14.4%: max response [7, 13]
inactive: outcome [1] | activity change, negative = inhibition [11] 1.57% | Potency [4] > 20.6 µM | Potency [5] > 20.6 µM | Potency [6] | outcome [9] | activity change, negative = inhibition [7] -4.32% | Potency [10]

COC(=O)Nc1nc2ccc(SC(C)C)cc2[nH]1
inactive: outcome [1] | outcome [3] | Potency [4] > 20.6 µM | Potency [5] > 20.6 µM | Potency [6] | outcome [9] | activity change, negative = inhibition [7] -1.67% | Potency [10]
-2.31%: max response [7, 13]
-4.22%: max response [7, 14]
active: Potency [2] 0.501 µM

CC1(C)O[C@H]2C[C@@H]3[C@H]4CCC5=CC(=O)CC[C@@]5(C)[C@]4(F)[C@@H](O)C[C@@]3(C)[C@@]2(C(=O)CCl)O1
-17.1%: max response [7, 14]
active: Potency ([12]; parasite line B) 1.58 µM | Potency (CP191) 3.16 µM | Potency (CP217) 2.24 µM | Potency (CP250) 3.98 µM | Potency (CP256) 3.55 µM
-11.4%: max response [7, 13]
inactive: outcome [1] | Potency [2] | activity change, negative = inhibition [11] 17.6% | Potency [6] | outcome [9] | activity change, negative = inhibition [7] -3.97% | outcome [8] | Potency (FAB9)

CC(=O)CC(=O)[C@@]1(O)CC[C@@H]2[C@@H]3C=C(C)C4=CC(=O)CC[C@@H]4[C@H]3CC[C@]21C
inactive: outcome [1] | Potency [2] | outcome [3] | Potency [5] > 20.6 µM | Potency [6] | outcome [9] | activity change, negative = inhibition [7] -4.61%
-16.2%: max response [7, 13]
-21%: max response [7, 14]

NC[C@@H]1O[C@H](O[C@H]2[C@H](O)[C@H](O[C@@H]3O[C@H](CO)[C@@H](O)[C@H](N)[C@@H]3O)[C@@H](N)C[C@H]2N)[C@@H](O)[C@H](O)[C@@H]1O
inactive: outcome [1] | activity change, negative = inhibition [11] -3.83% | outcome [3] | Potency [4] > 20.6 µM | Potency [5] > 20.6 µM | Potency [6] | outcome [9] | activity change, negative = inhibition [7] -4.16% | outcome [8] | activity, negative = inhibition ([12]; parasite line A) 3.46% | activity, negative = inhibition ([12]; parasite line B) 7.68% | Potency (C2A) | Potency (CP191) | Potency (CP217) | Potency (CP250) | Potency (CP256) | Potency (FAB9) | Potency (JCK) | Potency (SC27B)
-1.61%: max response [7, 13]
-7%: max response [7, 14]
